Data: the supplement of paper PMC11417369
Whole data set: some 25,000 sequences, median “ln(normalized median fluorescence intensity)” near 7.1, cut for the highest 2% near 10. This is one part of a sample in which the highest values are shown more often than they occur.

The sequences below were run on PfSIP2 AP2 domain 1 (GST-tagged) (assay: gcPBM binding intensity (ln(normalized median fluorescence intensity)); higher = stronger DNA binding).
Summary of the method: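 After 1 h on an Agilent 4 × 180k array of primer-extended double-stranded 36-bp intergenic genomic probes and negative controls, bound GST-tagged P. falciparum DNA-binding domains were detected with Alexa488 anti-GST antibody and scanned at 488 nm. The domains had been expressed in E. coli, and binding took place in 1× PBS with 1% milk, 0.2 mg/ml BSA, 0.5% salmon testes DNA and 0.03% Triton X-100. Binding intensity is the highest Masliner-normalised natural-log median intensity across replicate spots of either probe orientation.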

Row | Sequence | gcPBM binding intensity (ln)
1 | ACATTAAGACACATTGCACACGTGCACCCATAGAAA [CACACA_site8029] | 12
2 | GTACATATATACATTACACACGGTTTGATTTAAAAA [CACACA_site3379] | 7.26
3 | ATATATATATATATATGTACATATATTTGTAATGTC [XGTACX_site8074] | 9.37
4 | TGAGAGAGAAACGTAGTGCATAAAATCAAATTTAGA [GTGCAC_site9737] | 7.82
5 | TATAAACGCACCTACACACACAACGTAAATGCATTG [CACACA_site7120] | 10.6
6 | TTTTTTATGCTAACTTCTTTTTCCTTATAAAATTGG [TGCATGCA_negctrl_site598] | 7.06
7 | TTAATGTTTGAAAGAGTGCACATAACAAAAAAAAAA [GTGCAC_site9623] | 11.1
8 | AAATTAAAGGCATAAAAGAAAATATTTAATAAAAAA [CACACA_negctrl_site1689] | 6.57
9 | TAAAAATAATATTAATGTACATTACATATTAATATA [XGTACX_site1019] | 6.83
10 | TTTAATTTATATTTTGTGCACATCTTATTATATATA [GTGCAC_site9630] | 9.58
11 | TTAATAGGTCGAAGTAGTACATAAAAATATATATAT [XGTACX_site5960] | 8.1
12 | TGTGCGGAAATAAGTGCACACATAGATATCTGTATT [CACACA_site5935] | 10.9
13 | AAAATTAACGAGTGCACACATATTTAGATAAAATAC [CACACA_site2936] | 11.2
14 | AAAAGGAACGGACACACACACATATATATATATATA [CACACA_site5894] | 9.31
15 | ATATATTTTAGGAGAGTGCATTTAATATTATTTAAT [GTGCAC_site9444] | 8.99
16 | TGTATATTTTAGTGATGTACTAATATTATTACTAAT [XGTACX_site3952] | 6.99
17 | TACTATAACCCACATACACACAAAAAAAAAAAAAAA [CACACA_site4454] | 7.11
18 | TCAGGAATATAAAGTGCACACATAATTTGGGGGCAA [CACACA_site7974] | 11.2
19 | GAATTATAAATTATAGTGCATAAAATTATGGCATAA [GTGCAC_site9938] | 8.52
20 | TATGTATAAATATATGCACACATATATATATTTATA [CACACA_site9150] | 7.18
21 | TAATATAAATGAAAGGTGCTTTTGCTTTCTTTTTTT | 7.08
22 | TTTTTTACTTTTGAGACATTTCATATTTTTATTCAC [GTGCAC_negctrl_site730] | 6.91
23 | GTGTGCAAAAATTGTTGTACATTATATATAAAAAAA [XGTACX_site3246] | 7.79

Row | Sequence | gcPBM binding intensity (ln)
24 | CACCTCAATATTCACATACACACAATATCATCGAAG [CACACA_site1675] | 7.33
25 | TATTTTTTTTGTTAGGTGCATTTACATTTATTTTTA | 9.93
26 | CTATTTCAATTTAGTGCACACATTTTAATTTATAAG [CACACA_site2040] | 10.5
27 | TTACTATGTAAACACACATGCAATATATGTTAAGCC [TGCATGCA_site253] | 6.91
28 | AATATTTATGGGTGCACACAAACATACATATATATA [CACACA_site3395] | 11.8
29 | CAAAATTAATAAGTCACACACACATCTATAATATAT [CACACA_site6519] | 6.78
30 | ACTATTTTCTTCAAAACATGCACCACATAAACATAA [TGCATGCA_site200] | 10.5
31 | ATTATATATAAGAAGAGTACTGAATATGTGCAATAT [XGTACX_site4471] | 7.43
32 | TTTCTTTATTTATAATAATTTTTTATTAAAAATAGA [CACACA_negctrl_site1610] | 6.78
33 | ATTTATATATATGTATGTACGTATGTGTGTATATGT [XGTACX_site7587] | 7.73
34 | TGTATAAAAAACTAATGTACAAATGACAAGATATCT [XGTACX_site4600] | 6.9
35 | ATATTTAACAGGTTAAAAATATAAACAAATAAATAA [CACACA_negctrl_site907] | 6.85
36 | TATATATATAAAAGTTGTACAGTGTTTTATATAGTT [XGTACX_site7085] | 8.13
37 | AGGTAGAAAAAAGACACACACATTAGATATTTATAT [CACACA_site6313] | 6.87
38 | AGGATATGCAGACACACACACATATAGATTTATATA [CACACA_site7100] | 7.08
39 | TTTATATATTATTAATGTACAAAATTTTTATTGCAT [XGTACX_site3329] | 6.96
40 | AAAAAAAGAATGTGAACACACACATTGAATATAATT [CACACA_site8341] | 6.79
41 | TATTTTTTTACATATTGTACATAATATAAAACTTAC [XGTACX_site8273] | 7.17
42 | AAAAAAAAAACATACACACACACAAATATTTATATA [CACACA_site437] | 6.94
43 | TCTGTATATTTCGCGCGTACGAACAAATTGATAATT [XGTACX_site7965] | 7.11
44 | ACATGTTCATAATTTTGTACATATTTTTATGAACAT [XGTACX_site3976] | 7.12
45 | TGGAGGTCAGTTCACAGTACCCAGAAAACTCTACGA [XGTACX_site2561] | 6.58
